# Assay results taken from publication PMC7862700, “An all-to-all approach to the identification of sequence-specific readers for epigenetic DNA modifications on cytosine”.
# Experiments:
# Experiment in all cases: DAPPL (digital affinity profiling via proximity ligation, sequencing); 10 mM Tris-HCl pH 7.5, 50 mM NaCl, 1 mM DTT, 4% glycerol, room temperature, 30 min; GST-TFs on glutathione beads, 16-mer random dsDNA library, 0.1% formaldehyde crosslink after washing; high values mean tight binding
# Settings in all cases: protein: recombinant; tags: N-terminal GST; dsDNA, one strand shown
# FLI1 = biological target: T1, FLI1 (Homo sapiens, UniProt Q01543 1-452)
# T1 sequence: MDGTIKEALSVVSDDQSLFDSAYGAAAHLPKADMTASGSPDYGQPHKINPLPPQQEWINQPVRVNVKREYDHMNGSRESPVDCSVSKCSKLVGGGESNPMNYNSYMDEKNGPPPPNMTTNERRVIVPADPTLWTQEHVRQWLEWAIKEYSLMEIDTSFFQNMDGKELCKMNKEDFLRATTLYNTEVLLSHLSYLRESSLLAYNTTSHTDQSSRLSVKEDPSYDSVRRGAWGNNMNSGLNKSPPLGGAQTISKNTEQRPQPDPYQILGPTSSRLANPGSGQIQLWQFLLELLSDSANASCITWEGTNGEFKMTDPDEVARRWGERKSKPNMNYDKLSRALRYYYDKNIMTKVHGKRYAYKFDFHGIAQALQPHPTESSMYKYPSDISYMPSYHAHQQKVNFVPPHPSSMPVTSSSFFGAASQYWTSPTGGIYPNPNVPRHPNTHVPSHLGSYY
# Method in brief: (§1)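 Human transcription factors were made in yeast as GST fusions, captured on glutathione beads and barcoded with DNA. With a tag-only sample included, the pool was incubated with 200 nmole of a random double-stranded 16-mer DNA library in Tris/NaCl/DTT/glycerol buffer at room temperature for 30 min, then crosslinked with 0.1% formaldehyde after washing, ligated by proximity, amplified and sequenced. For binding signal, each hexamer's read frequency for a factor is divided by its frequency for the tag-only sample.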
# ELK1 = biological target: T2, ELK1 (Homo sapiens, UniProt P19419 1-428)
# T2 sequence: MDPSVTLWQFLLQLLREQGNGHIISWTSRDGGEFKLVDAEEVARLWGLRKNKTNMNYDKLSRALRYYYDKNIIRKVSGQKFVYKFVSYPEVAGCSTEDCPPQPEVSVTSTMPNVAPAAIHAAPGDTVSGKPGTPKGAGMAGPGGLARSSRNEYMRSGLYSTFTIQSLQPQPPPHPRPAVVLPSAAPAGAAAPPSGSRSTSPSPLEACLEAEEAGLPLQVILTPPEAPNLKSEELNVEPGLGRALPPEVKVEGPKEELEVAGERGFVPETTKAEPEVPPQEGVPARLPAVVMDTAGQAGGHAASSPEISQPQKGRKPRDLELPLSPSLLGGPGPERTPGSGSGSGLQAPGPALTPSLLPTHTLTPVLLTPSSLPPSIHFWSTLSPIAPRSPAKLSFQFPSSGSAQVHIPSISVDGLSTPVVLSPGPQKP
# Method in brief: as §1
# GABPA = biological target: T3, GABPA (Homo sapiens, UniProt Q06546 1-454)
# T3 sequence: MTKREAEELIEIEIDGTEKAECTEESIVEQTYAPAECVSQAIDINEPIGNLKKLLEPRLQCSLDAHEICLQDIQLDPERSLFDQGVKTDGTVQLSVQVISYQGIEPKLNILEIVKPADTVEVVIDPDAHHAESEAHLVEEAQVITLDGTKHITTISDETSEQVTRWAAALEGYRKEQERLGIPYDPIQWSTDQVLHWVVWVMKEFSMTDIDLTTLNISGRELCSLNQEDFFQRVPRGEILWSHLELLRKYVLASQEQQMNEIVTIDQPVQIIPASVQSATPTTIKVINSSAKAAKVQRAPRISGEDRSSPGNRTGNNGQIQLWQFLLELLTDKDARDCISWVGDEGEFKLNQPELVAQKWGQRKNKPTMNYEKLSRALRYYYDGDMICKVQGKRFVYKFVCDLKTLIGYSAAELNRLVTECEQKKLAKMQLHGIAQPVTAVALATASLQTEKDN
# Method in brief: as §1
# ERG = biological target: T4, ERG (Homo sapiens, UniProt P11308 1-479)
# T4 sequence: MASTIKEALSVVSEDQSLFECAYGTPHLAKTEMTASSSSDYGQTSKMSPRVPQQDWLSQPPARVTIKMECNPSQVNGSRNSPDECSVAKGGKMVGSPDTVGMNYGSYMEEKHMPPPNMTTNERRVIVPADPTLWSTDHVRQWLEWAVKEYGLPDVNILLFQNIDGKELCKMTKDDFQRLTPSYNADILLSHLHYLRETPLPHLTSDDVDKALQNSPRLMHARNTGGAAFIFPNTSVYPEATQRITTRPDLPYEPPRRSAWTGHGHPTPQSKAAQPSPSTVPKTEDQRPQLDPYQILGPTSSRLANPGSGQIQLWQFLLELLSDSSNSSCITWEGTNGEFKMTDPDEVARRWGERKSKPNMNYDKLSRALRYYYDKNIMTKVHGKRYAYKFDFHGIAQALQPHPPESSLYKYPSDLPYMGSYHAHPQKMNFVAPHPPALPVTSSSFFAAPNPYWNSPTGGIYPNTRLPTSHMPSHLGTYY
# Method in brief: as §1
# ELF1 = ELF1 (Homo sapiens, UniProt P32519 1-619)
# Method in brief: as §1
# EHF = biological target: T5, EHF (Homo sapiens, UniProt Q9NZC4 1-300)
# T5 sequence: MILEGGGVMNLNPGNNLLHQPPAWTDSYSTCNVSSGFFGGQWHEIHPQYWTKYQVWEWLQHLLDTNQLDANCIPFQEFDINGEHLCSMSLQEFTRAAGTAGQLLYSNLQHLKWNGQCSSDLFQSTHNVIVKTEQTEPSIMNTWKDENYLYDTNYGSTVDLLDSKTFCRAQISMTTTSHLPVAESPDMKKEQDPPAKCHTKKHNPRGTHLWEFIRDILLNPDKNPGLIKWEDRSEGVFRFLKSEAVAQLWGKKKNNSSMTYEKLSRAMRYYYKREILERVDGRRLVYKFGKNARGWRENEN
# Method in brief: as §1
# SPI1 = SPI1 (Homo sapiens, UniProt P17947 1-270)
# Method in brief: as §1
# SPIB = SPIB (Homo sapiens, UniProt Q01892 1-262)
# Method in brief: as §1
# ELK3 = biological target: T6, ELK3 (Homo sapiens, UniProt P41970 1-407)
# T6 sequence: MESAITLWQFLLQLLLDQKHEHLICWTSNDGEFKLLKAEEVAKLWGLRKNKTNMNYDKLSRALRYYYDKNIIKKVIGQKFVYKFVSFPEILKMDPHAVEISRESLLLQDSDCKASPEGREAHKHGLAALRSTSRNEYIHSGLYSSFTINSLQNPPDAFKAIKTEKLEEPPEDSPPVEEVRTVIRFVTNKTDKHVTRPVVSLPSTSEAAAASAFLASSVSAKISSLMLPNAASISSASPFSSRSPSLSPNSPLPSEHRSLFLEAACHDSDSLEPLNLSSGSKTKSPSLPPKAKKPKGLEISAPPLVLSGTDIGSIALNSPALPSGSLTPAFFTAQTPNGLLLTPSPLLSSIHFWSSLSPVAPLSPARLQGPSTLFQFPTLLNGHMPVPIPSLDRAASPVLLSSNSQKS
# Method in brief: as §1
# FEV = biological target: T7, FEV (Homo sapiens, UniProt Q99581 1-238)
# T7 sequence: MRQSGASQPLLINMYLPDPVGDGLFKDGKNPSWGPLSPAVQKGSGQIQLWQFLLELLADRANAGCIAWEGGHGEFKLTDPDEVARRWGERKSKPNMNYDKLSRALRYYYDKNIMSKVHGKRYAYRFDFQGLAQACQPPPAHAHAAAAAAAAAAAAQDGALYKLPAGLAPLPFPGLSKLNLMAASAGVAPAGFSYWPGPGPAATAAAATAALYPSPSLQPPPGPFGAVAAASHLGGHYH
# Method in brief: as §1
# ETV5 = ETV5 (Homo sapiens, UniProt P41161 1-510)
# Method in brief: as §1
# SPIC = biological target: T8, SPIC (Homo sapiens, UniProt Q8N5J4 1-248)
# T8 sequence: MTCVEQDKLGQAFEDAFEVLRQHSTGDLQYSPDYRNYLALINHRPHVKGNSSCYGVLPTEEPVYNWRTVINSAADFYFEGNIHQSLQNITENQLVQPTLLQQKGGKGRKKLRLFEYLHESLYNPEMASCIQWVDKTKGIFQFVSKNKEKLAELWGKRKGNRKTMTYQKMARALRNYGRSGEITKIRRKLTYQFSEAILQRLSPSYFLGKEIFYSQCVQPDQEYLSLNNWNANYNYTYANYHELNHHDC
# Method in brief: as §1
# ELF4 = ELF4 (Homo sapiens, UniProt Q99607 1-663)
# Method in brief: as §1
# ELK4 = biological target: T9, ELK4 (Homo sapiens, UniProt P28324-2 1-405)
# T9 sequence: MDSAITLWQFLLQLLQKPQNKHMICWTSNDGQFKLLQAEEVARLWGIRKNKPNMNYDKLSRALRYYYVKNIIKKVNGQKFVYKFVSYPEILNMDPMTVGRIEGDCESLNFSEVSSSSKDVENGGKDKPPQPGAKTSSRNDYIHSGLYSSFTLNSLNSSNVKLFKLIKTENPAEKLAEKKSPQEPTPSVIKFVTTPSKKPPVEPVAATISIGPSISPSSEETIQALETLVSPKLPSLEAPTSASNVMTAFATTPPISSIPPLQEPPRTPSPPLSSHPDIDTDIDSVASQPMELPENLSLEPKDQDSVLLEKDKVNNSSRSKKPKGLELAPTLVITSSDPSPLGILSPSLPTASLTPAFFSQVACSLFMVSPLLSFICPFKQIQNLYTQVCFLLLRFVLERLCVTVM
# Method in brief: as §1
# ETV2 = biological target: T10, ETV2 (Homo sapiens, UniProt O00321 1-342)
# T10 sequence: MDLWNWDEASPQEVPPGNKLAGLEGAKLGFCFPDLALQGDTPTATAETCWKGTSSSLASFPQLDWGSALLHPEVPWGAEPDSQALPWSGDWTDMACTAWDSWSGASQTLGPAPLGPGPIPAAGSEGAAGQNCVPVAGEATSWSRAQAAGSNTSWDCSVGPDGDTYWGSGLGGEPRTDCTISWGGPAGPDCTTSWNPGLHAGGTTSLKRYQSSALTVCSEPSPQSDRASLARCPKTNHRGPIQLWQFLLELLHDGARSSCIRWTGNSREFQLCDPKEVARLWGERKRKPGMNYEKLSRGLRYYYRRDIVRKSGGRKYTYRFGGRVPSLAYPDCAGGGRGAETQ
# Method in brief: as §1
# ETV1 = ETV1 (Homo sapiens, UniProt P50549 1-477)
# Method in brief: as §1
# Chain of SPIB (Q01892 whole entry): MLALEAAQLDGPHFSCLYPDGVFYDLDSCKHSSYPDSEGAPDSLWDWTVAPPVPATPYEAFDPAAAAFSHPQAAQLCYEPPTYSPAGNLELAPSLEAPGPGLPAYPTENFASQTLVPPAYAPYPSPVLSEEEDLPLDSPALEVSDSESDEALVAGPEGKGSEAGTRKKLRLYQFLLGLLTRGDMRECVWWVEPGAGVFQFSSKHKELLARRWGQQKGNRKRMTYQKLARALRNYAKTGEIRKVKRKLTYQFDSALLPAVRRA
# Chain of ETV1 (P50549 whole entry): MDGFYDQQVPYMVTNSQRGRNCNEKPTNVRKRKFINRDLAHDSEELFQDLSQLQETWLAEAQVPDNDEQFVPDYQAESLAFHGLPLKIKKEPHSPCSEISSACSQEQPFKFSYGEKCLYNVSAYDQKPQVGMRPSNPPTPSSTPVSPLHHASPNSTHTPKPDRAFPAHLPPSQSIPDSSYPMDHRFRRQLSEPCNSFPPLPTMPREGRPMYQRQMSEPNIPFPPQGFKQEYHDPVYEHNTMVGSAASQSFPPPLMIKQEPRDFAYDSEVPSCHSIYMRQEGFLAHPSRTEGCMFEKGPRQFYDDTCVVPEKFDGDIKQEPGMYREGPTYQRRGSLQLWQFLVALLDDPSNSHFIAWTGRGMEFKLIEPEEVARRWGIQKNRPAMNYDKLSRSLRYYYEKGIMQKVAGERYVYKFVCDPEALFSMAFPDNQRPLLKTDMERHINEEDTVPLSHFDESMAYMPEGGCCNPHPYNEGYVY
# Chain of ETV5 (P41161 whole entry): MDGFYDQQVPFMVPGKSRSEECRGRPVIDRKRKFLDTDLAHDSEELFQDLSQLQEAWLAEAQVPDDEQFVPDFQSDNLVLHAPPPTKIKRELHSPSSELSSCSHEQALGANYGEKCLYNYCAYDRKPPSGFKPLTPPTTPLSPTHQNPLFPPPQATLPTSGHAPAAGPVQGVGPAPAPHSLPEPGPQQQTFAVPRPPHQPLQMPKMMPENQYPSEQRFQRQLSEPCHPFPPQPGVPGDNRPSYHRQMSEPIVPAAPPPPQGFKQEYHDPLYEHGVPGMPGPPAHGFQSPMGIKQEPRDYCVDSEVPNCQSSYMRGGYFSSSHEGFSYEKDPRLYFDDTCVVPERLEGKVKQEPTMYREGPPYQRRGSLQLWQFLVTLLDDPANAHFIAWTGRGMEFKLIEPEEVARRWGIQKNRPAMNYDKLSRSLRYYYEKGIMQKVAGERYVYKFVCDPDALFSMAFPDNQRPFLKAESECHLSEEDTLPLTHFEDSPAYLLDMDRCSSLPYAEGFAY
# Chain of ELF1 (P32519 whole entry): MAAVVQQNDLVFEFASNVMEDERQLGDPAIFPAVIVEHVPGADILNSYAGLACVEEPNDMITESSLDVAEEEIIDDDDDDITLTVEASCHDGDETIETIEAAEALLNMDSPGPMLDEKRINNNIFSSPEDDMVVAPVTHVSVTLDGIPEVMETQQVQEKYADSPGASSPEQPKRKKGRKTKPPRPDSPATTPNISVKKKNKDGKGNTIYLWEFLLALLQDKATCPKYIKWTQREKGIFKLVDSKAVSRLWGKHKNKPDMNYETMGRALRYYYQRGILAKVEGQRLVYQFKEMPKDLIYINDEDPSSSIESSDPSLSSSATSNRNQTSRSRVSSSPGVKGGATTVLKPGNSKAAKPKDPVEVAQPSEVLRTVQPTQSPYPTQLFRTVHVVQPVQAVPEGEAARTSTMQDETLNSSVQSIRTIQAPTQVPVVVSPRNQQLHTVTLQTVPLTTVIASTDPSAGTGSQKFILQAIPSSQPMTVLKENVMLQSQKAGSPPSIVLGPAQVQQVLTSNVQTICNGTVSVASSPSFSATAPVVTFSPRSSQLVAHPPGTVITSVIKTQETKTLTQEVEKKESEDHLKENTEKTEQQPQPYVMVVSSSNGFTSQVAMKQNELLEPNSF
# Chain of ELF4 (Q99607 whole entry): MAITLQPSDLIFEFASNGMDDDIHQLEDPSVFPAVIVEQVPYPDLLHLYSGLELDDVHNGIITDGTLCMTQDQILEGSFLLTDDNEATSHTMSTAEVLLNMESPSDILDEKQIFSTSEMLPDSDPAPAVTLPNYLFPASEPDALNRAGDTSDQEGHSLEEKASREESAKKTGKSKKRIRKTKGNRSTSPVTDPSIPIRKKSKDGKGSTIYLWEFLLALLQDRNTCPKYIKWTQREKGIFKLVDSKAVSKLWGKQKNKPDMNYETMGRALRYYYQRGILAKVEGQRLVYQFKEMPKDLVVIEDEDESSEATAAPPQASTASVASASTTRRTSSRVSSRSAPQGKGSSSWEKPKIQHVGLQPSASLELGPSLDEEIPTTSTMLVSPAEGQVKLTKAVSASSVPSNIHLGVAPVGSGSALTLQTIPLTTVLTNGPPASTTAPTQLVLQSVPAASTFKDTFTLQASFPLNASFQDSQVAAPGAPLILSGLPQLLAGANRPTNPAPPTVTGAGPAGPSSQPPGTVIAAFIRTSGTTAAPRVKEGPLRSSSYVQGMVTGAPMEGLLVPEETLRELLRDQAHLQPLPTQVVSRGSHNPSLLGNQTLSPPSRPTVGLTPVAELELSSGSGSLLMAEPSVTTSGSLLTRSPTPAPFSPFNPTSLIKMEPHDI
sequence,measurement,setting,value
ATGTGT,binding signal,FLI1,"1.04 fold enrichment (6-mer frequency, TF over GST control)"
same,binding signal,ELK1,"1.11 fold enrichment (6-mer frequency, TF over GST control)"
same,binding signal,GABPA,"1.06 fold enrichment (6-mer frequency, TF over GST control)"
same,binding signal,ERG,"1.03 fold enrichment (6-mer frequency, TF over GST control)"
same,binding signal,ELF1,"1.03 fold enrichment (6-mer frequency, TF over GST control)"
same,binding signal,EHF,"1.08 fold enrichment (6-mer frequency, TF over GST control)"
same,binding signal,SPI1,"1.08 fold enrichment (6-mer frequency, TF over GST control)"
same,binding signal,SPIB,"1.11 fold enrichment (6-mer frequency, TF over GST control)"
same,binding signal,ELK3,"1.06 fold enrichment (6-mer frequency, TF over GST control)"
same,binding signal,FEV,"1.02 fold enrichment (6-mer frequency, TF over GST control)"
same,binding signal,ETV5,"1.16 fold enrichment (6-mer frequency, TF over GST control)"
same,binding signal,SPIC,"1.17 fold enrichment (6-mer frequency, TF over GST control)"
same,binding signal,ELF4,"1.08 fold enrichment (6-mer frequency, TF over GST control)"
same,binding signal,ELK4,"1.05 fold enrichment (6-mer frequency, TF over GST control)"
same,binding signal,ETV2,"1.11 fold enrichment (6-mer frequency, TF over GST control)"
same,binding signal,ETV1,"1.18 fold enrichment (6-mer frequency, TF over GST control)"
